Reference: publication PMC7862700, “An all-to-all approach to the identification of sequence-specific readers for epigenetic DNA modifications on cytosine”

Key:
Assay in all cases: DAPPL (digital affinity profiling via proximity ligation, sequencing); 10 mM Tris-HCl pH 7.5, 50 mM NaCl, 1 mM DTT, 4% glycerol, room temperature, 30 min; GST-TFs on glutathione beads, 16-mer random dsDNA library, 0.1% formaldehyde crosslink after washing; high values mean tight binding
Conditions in all cases: protein: recombinant; tags: N-terminal GST; dsDNA, one strand shown
FLI1 = biological target: T1, FLI1 (Homo sapiens, UniProt Q01543 1-452)
T1 sequence: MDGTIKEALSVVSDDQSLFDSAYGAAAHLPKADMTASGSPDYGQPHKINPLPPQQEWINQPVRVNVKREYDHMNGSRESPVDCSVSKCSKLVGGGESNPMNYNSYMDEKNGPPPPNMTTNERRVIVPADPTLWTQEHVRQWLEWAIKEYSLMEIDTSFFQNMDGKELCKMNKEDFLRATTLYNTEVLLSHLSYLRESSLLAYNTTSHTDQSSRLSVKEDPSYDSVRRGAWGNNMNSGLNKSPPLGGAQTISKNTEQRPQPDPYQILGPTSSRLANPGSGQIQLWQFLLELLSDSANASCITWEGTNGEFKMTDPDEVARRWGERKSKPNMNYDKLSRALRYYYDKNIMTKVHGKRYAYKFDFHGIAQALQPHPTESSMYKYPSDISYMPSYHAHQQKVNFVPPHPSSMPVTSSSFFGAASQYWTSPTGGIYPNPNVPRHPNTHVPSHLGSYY
How it was run: (§1)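 Human transcription factors were made in yeast as GST fusions, captured on glutathione beads and barcoded with DNA. With a tag-only sample included, the pool was incubated with 200 nmole of a random double-stranded 16-mer DNA library in Tris/NaCl/DTT/glycerol buffer at room temperature for 30 min, then crosslinked with 0.1% formaldehyde after washing, ligated by proximity, amplified and sequenced. For binding signal, each hexamer's read frequency for a factor is divided by its frequency for the tag-only sample.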

ELK1 = biological target: T2, ELK1 (Homo sapiens, UniProt P19419 1-428)
T2 sequence: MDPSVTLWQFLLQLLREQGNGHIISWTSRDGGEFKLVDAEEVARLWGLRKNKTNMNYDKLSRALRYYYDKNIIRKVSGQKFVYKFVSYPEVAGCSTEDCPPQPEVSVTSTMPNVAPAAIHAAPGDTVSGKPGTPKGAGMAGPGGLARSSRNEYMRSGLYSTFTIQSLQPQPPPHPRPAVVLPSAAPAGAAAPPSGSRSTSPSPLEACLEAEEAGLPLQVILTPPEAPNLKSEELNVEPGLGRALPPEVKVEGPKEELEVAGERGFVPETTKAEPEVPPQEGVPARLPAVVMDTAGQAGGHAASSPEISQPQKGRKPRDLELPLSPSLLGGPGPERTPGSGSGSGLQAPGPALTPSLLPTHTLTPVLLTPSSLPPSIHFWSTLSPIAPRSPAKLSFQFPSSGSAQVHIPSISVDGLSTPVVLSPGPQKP
How it was run: as §1

GABPA = biological target: T3, GABPA (Homo sapiens, UniProt Q06546 1-454)
T3 sequence: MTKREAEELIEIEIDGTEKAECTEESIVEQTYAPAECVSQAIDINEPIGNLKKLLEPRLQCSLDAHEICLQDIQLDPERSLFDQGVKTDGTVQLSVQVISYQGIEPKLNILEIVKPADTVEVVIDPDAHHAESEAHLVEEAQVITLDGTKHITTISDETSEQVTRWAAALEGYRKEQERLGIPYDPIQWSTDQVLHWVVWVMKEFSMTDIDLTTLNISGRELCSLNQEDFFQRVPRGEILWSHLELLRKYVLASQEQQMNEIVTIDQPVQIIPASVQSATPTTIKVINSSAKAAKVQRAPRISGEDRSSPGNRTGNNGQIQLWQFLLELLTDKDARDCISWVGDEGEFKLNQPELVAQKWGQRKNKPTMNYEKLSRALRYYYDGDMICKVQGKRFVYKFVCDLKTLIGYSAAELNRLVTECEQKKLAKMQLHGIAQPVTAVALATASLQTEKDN
How it was run: as §1

ERG = biological target: T4, ERG (Homo sapiens, UniProt P11308 1-479)
T4 sequence: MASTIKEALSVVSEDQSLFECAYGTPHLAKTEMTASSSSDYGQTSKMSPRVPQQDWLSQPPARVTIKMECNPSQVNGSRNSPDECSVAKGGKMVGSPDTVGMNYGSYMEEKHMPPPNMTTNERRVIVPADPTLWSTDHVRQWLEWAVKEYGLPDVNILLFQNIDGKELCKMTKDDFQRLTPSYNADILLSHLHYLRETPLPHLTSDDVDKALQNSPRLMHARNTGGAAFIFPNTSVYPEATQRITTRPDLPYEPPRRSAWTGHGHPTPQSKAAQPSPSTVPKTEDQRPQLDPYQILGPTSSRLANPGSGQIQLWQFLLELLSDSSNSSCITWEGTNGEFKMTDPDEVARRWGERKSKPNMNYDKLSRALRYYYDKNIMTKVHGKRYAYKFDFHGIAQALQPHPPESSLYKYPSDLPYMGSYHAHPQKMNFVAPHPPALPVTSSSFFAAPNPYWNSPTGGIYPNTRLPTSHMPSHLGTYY
How it was run: as §1

ELF1 = ELF1 (Homo sapiens, UniProt P32519 1-619)
How it was run: as §1

EHF = biological target: T5, EHF (Homo sapiens, UniProt Q9NZC4 1-300)
T5 sequence: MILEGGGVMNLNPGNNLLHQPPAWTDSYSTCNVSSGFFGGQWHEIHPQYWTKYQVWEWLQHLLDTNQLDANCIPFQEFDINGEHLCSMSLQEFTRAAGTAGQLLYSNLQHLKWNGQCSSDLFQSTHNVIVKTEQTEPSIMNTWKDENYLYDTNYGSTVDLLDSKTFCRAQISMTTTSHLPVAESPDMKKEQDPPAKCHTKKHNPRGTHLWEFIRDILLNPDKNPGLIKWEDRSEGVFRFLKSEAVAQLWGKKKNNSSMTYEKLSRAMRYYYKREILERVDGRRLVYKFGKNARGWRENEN
How it was run: as §1

SPI1 = SPI1 (Homo sapiens, UniProt P17947 1-270)
How it was run: as §1

SPIB = SPIB (Homo sapiens, UniProt Q01892 1-262)
How it was run: as §1

ELK3 = biological target: T6, ELK3 (Homo sapiens, UniProt P41970 1-407)
T6 sequence: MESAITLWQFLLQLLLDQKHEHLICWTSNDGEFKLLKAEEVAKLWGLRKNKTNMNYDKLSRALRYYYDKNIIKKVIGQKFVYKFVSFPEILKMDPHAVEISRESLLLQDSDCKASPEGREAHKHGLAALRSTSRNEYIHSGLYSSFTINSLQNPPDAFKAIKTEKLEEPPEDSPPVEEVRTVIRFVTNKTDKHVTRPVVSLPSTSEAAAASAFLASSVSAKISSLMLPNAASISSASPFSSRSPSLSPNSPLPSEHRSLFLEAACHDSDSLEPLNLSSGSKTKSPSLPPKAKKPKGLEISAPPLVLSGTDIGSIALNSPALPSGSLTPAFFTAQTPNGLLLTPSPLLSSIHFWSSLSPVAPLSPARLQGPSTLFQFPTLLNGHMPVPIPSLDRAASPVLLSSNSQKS
How it was run: as §1

Sequence of SPIB (Q01892 whole entry): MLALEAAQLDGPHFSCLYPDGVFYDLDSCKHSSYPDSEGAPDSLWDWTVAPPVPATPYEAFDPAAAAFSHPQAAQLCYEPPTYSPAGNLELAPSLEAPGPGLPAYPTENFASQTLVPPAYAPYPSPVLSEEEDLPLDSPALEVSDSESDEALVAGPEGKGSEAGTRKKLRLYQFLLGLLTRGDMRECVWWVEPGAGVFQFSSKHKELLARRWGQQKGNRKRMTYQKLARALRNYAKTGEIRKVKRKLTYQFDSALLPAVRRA
Sequence of ELF1 (P32519 whole entry): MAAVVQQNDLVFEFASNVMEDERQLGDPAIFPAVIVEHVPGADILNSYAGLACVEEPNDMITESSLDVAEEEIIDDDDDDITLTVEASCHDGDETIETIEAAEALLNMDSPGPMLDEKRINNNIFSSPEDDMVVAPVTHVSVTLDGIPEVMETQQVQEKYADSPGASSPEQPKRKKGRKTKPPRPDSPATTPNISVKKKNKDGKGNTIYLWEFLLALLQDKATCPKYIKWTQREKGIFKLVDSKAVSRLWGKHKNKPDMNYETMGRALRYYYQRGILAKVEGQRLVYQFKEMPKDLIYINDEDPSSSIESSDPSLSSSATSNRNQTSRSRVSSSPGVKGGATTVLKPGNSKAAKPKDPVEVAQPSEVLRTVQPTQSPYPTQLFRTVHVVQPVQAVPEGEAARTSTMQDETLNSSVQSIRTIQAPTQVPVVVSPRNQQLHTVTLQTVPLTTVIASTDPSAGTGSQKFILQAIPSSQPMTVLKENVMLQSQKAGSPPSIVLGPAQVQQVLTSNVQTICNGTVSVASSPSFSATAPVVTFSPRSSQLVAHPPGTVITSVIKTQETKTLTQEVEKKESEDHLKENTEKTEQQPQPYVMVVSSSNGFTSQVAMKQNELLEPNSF

Sequence | binding signal (FLI1) | binding signal (ELK1) | binding signal (GABPA) | binding signal (ERG) | binding signal (ELF1) | binding signal (EHF) | binding signal (SPI1) | binding signal (SPIB) | binding signal (ELK3)
TATACG | 1.32 fold enrichment (6-mer frequency, TF over GST control) | 1.31 fold enrichment (6-mer frequency, TF over GST control) | 1.3 fold enrichment (6-mer frequency, TF over GST control) | 1.24 fold enrichment (6-mer frequency, TF over GST control) | 1.31 fold enrichment (6-mer frequency, TF over GST control) | 1.2 fold enrichment (6-mer frequency, TF over GST control) | 1.2 fold enrichment (6-mer frequency, TF over GST control) | 1.35 fold enrichment (6-mer frequency, TF over GST control) | 1.22 fold enrichment (6-mer frequency, TF over GST control)
TCCCGG | 2.29 fold enrichment (6-mer frequency, TF over GST control) | 2.07 fold enrichment (6-mer frequency, TF over GST control) | 2.14 fold enrichment (6-mer frequency, TF over GST control) | 2.22 fold enrichment (6-mer frequency, TF over GST control) | 2.12 fold enrichment (6-mer frequency, TF over GST control) | 2.19 fold enrichment (6-mer frequency, TF over GST control) | 2.01 fold enrichment (6-mer frequency, TF over GST control) | 2.43 fold enrichment (6-mer frequency, TF over GST control) | 1.96 fold enrichment (6-mer frequency, TF over GST control)
TTTTAT | 1.4 fold enrichment (6-mer frequency, TF over GST control) | 1.16 fold enrichment (6-mer frequency, TF over GST control) | 1.42 fold enrichment (6-mer frequency, TF over GST control) | 1.3 fold enrichment (6-mer frequency, TF over GST control) | 1.17 fold enrichment (6-mer frequency, TF over GST control) | 1.44 fold enrichment (6-mer frequency, TF over GST control) | 1.44 fold enrichment (6-mer frequency, TF over GST control) | 1.37 fold enrichment (6-mer frequency, TF over GST control) | 1.34 fold enrichment (6-mer frequency, TF over GST control)
TTACTC | 1.31 fold enrichment (6-mer frequency, TF over GST control) | 1.24 fold enrichment (6-mer frequency, TF over GST control) | 1.26 fold enrichment (6-mer frequency, TF over GST control) | 1.19 fold enrichment (6-mer frequency, TF over GST control) | 1.24 fold enrichment (6-mer frequency, TF over GST control) | 1.34 fold enrichment (6-mer frequency, TF over GST control) | 1.32 fold enrichment (6-mer frequency, TF over GST control) | 1.24 fold enrichment (6-mer frequency, TF over GST control) | 1.26 fold enrichment (6-mer frequency, TF over GST control)
TTTCTA | 1.3 fold enrichment (6-mer frequency, TF over GST control) | 1.39 fold enrichment (6-mer frequency, TF over GST control) | 1.29 fold enrichment (6-mer frequency, TF over GST control) | 1.34 fold enrichment (6-mer frequency, TF over GST control) | 1.28 fold enrichment (6-mer frequency, TF over GST control) | 1.36 fold enrichment (6-mer frequency, TF over GST control) | 1.36 fold enrichment (6-mer frequency, TF over GST control) | 1.19 fold enrichment (6-mer frequency, TF over GST control) | 1.26 fold enrichment (6-mer frequency, TF over GST control)
GAAATA | 1.45 fold enrichment (6-mer frequency, TF over GST control) | 1.42 fold enrichment (6-mer frequency, TF over GST control) | 1.48 fold enrichment (6-mer frequency, TF over GST control) | 1.61 fold enrichment (6-mer frequency, TF over GST control) | 1.45 fold enrichment (6-mer frequency, TF over GST control) | 1.64 fold enrichment (6-mer frequency, TF over GST control) | 1.49 fold enrichment (6-mer frequency, TF over GST control) | 1.54 fold enrichment (6-mer frequency, TF over GST control) | 1.5 fold enrichment (6-mer frequency, TF over GST control)
CTCTTG | 1.4 fold enrichment (6-mer frequency, TF over GST control) | 1.33 fold enrichment (6-mer frequency, TF over GST control) | 1.41 fold enrichment (6-mer frequency, TF over GST control) | 1.29 fold enrichment (6-mer frequency, TF over GST control) | 1.36 fold enrichment (6-mer frequency, TF over GST control) | 1.3 fold enrichment (6-mer frequency, TF over GST control) | 1.3 fold enrichment (6-mer frequency, TF over GST control) | 1.43 fold enrichment (6-mer frequency, TF over GST control) | 1.53 fold enrichment (6-mer frequency, TF over GST control)
GCTCTC | 1.43 fold enrichment (6-mer frequency, TF over GST control) | 1.5 fold enrichment (6-mer frequency, TF over GST control) | 1.53 fold enrichment (6-mer frequency, TF over GST control) | 1.42 fold enrichment (6-mer frequency, TF over GST control) | 1.47 fold enrichment (6-mer frequency, TF over GST control) | 1.34 fold enrichment (6-mer frequency, TF over GST control) | 1.35 fold enrichment (6-mer frequency, TF over GST control) | 1.29 fold enrichment (6-mer frequency, TF over GST control) | 1.46 fold enrichment (6-mer frequency, TF over GST control)
